Laboratory results: PubChem BioAssay (NCATS)
A number with no mark means an inactive call. The rule behind the calls is not given here.

System: HIV-1 nucleocapsid protein NCp7 (binding to TG oligonucleotide)
Assay: HIV Nucleocapsid (AID 346);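 note: potency is for inhibitors that block NC binding and lower polarization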
Details: HIV-1 NC / fluorescein-TGTGTGTG probe, fluorescence polarization
Method in brief: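 NCp7 100 nM + fluorescein TG4xF 10 nM; Hepes pH 7.5/250mM NaCl/1uM ZnCl2/0.004% PEG 20000; 1 hr RT; FP, 45 s exposure; oligo-only wells as negative control.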
Potency is the fitted concentration of half-maximal effect.

**Q.** Which Potency does the source give for O=c1cnc2cnc(N3CCNCC3)nc2n1C1CC1 here?
**A.** > 20 µM
